Data as given in PMC8384837, “Expanding the binding specificity for RNA recognition by a PUF domain”.

What follows are sequences tested against PUM1 PUF domain R5-PRL (Homo sapiens, UniProt Q14671 828-1176, C1007P;Q1011L) (assay: yeast three-hybrid, YBZ-1, SC-Leu-His + 0.5 mM 3-AT, 4 days). Conditions: tags: N-Gal4 AD-HA kept; label: inside an RPR1-promoter hybrid RNA with tandem MS2 sites; ssRNA.
Method in brief: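 Repeat regions from input (SC-Leu) and selection (SC-Leu-His + 0.5 mM 3-AT) plates were PCR-amplified and Illumina-sequenced after four days of growth. The cells were strain YBZ-1 with a LexA–MS2 coat fusion and a HIS3 reporter, co-expressing Pumilio-1 PUF domain libraries and matching RNA elements from a centromeric plasmid. The interaction score is the log change in variant frequency from input to selection, taken in log2 with a pseudocount of 1 for absent variants.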

Sequence	binding signal
GGCUAGAACUAGUGGAUCCCCCGGCGCCCGGCGGCUCGAGCCCGGGUAAGUGUCAAUAGUCUGCAUGCCGCCGGGCGCCAUGCCUGCAGGUCGACUCUAGAAAACAUG	0.34 log2 enrichment (interaction score)
GGCUAGAACUAGUGGAUCCCCCGGCGCCCGGCGGCUCGAGCCCGGGUAAGUGUUAAUAGUCUGCAUGCCGCCGGGCGCCAUGCCUGCAGGUCGACUCUAGAAAACAUG	4.51 log2 enrichment (interaction score)
GGCUAGAACUAGUGGAUCCCCCGGCGCCCGGCGGCUCGAGCCCGGGUAAGUGUAAAUAGUCUGCAUGCCGCCGGGCGCCAUGCCUGCAGGUCGACUCUAGAAAACAUG	3.53 log2 enrichment (interaction score)
